# Measured values published in ChEMBL document CHEMBL1961873, “Compounds: GSK PKIS; Assays: Nanosyn kinase panel” (2012).
# Biological target: T1, Serine/threonine-protein kinase 4 (Homo sapiens) (UniProt Q13043)
# T1 sequence (whole entry): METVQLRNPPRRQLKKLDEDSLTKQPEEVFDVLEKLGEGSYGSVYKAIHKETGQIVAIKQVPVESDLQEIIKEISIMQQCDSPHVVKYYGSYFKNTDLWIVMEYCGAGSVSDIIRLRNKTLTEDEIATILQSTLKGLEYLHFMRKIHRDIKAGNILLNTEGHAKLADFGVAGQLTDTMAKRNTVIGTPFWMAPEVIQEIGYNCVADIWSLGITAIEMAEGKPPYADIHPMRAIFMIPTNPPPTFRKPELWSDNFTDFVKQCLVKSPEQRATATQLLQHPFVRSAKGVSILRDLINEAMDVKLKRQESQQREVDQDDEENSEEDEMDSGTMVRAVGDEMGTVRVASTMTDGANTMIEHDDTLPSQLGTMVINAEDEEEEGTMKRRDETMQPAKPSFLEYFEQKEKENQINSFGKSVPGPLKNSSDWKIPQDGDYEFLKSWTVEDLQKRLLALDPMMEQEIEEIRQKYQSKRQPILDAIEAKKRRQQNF
# Settings: at 0.1 µM
row,SMILES,inhibition [%]
1,Nc1nccc(C#Cc2cncnc2Nc2ccc(OCc3cccc(F)c3)c(Cl)c2)n1,6.4
2,O=C1Nc2ccc(-c3cccnc3)cc2C1=Cc1cc(Br)c(O)c(Br)c1,9.98
3,Nc1ccc(C#Cc2cncnc2Nc2ccc(OCc3cccc(F)c3)c(Cl)c2)cc1,2.07
4,NS(=O)(=O)c1cccc(Nc2cc(-c3ccc(F)cc3)n[nH]2)c1,8.09
5,CCS(=O)(=O)c1ccc(OC)c(Nc2ncc(-c3cccc(OC)c3)o2)c1,6.63
6,CCn1c(-c2nonc2N)nc2ccc(F)cc21,5.88
7,O=C1Nc2ccccc2/C1=C/Nc1ccc2[nH]c(=O)[nH]c2c1,18.1
8,CS(=O)(=O)Nc1cccc(-c2ccc3c(NC(=O)C4CC4)n[nH]c3c2)c1,3.33

# Biological target: T1, Serine/threonine-protein kinase 4 (Homo sapiens)
# Settings: at 1 µM
row,SMILES,inhibition [%]
1,Nc1nccc(-c2c(-c3ccc(F)cc3)nn3cc(C(F)(F)F)ccc23)n1,-0.05
2,CN1CCN(C(=O)c2ccc(NC(=O)Nc3ccc(N(C)c4ccnc(Nc5ccc(CS(C)(=O)=O)cc5)n4)cc3)cc2)CC1,60.9
3,CCn1c(-c2nonc2N)nc2c(C#CC(C)(C)O)nc(OCCNC)cc21,6.97
4,COc1ccc(-c2nn3ncccc3c2-c2ccnc(Nc3cccc(C(F)(F)F)c3)n2)cc1,2.89
5,Cc1ccc(C(=O)NC2CC2)cc1-c1ccc2[nH]ncc2c1,1.26
6,Cc1ccc2c(c1)/C(=N/Nc1ccc(S(N)(=O)=O)cc1)C(=O)N2,65.9
7,FC(F)(F)c1ccc(-c2nn3ncccc3c2-c2ccnc(Nc3ccc4c(c3)OCCO4)n2)cc1,7.46
8,NS(=O)(=O)c1ccc(Nc2cc(-c3cccc(O)c3)n[nH]2)cc1,16.1
9,Cc1cc(O)cc(C)c1/C=C/c1cncc(C(=O)N(C)C)c1,3.11
10,COc1cc(Nc2nccc(-c3cnn4ncccc34)n2)cc(OC)c1,35.6
11,COc1cccc(-n2ncc3c(N/N=C/c4ccc(C)cc4)ncnc32)c1,13.2
12,[O-][S+]1CCN(Cc2ccc(-c3ccc4ncnc(Nc5ccc(OCc6ccccc6)c(Cl)c5)c4c3)o2)CC1,1.83
13,COc1ccc2ncnc(Nc3ccc(OCc4ccccc4)cc3)c2c1,4.04
14,CN(C)C(=O)O[C@H]1CN[C@H](C#Cc2cc3ncnc(Nc4ccc(OCc5cccc(F)c5)c(Cl)c4)c3s2)C1,4.55
15,NS(=O)(=O)c1ccc(NC=C2C(=O)Nc3ccc4ncsc4c32)cc1,80.4
16,CS(=O)(=O)CCNCc1nc(-c2ccc3ncnc(Nc4ccc(OCc5cccc(C(F)(F)F)c5)cc4)c3c2)cs1,6.13
17,CCS(=O)(=O)c1ccc(OC)c(Nc2nccc(N(C)c3ccc4c(C)n[nH]c4c3)n2)c1,5.13

row,SMILES,inhibition [%]
1,Nc1nccc(-c2c(-c3ccc(F)cc3)ncn2CCCN2CCOCC2)n1,5.25
2,COC(=O)c1ccc2c(c1)C(=Cc1cc(Br)c(O)c(Br)c1)C(=O)N2,19
3,COc1cc2ncnc(Nc3ccc4c(cnn4Cc4ccccc4)c3)c2cc1OC,7.03
4,O=S(=O)(CCOCc1ccc(-c2ccc3ncnc(Nc4ccc(OCc5cccc(F)c5)c(Cl)c4)c3c2)o1)c1ccccc1,7.99
5,NC(=O)c1sc(-n2cnc3ccccc32)cc1OCc1ccccc1Br,7.07
6,NS(=O)(=O)c1cccc(-c2cc3ccncc3cc2OCc2ccccc2)c1,11.9
7,Cc1cc(Cl)cc2c1NC(=O)C2=NNc1ccc(S(N)(=O)=O)cc1,7.11
8,Oc1cccc(-c2nc(-c3ccccc3)[nH]c2-c2ccncc2)c1,8.96
9,COC(=O)Nc1nc2cc(Oc3ccc(NC(=O)Nc4cccc(Br)c4)cc3)ccc2[nH]1,2.71
10,Nc1nccc(C#Cc2cncnc2Nc2ccc(OCc3cccc(F)c3)c(Cl)c2)n1,10.4
11,O=C1Nc2ccc(-c3cccnc3)cc2C1=Cc1cc(Br)c(O)c(Br)c1,39.6
12,Nc1ccc(C#Cc2cncnc2Nc2ccc(OCc3cccc(F)c3)c(Cl)c2)cc1,2.02
13,NS(=O)(=O)c1cccc(Nc2cc(-c3ccc(F)cc3)n[nH]2)c1,16.1
14,CCS(=O)(=O)c1ccc(OC)c(Nc2ncc(-c3cccc(OC)c3)o2)c1,10.6
15,CCn1c(-c2nonc2N)nc2ccc(F)cc21,5.97
16,O=C1Nc2ccccc2/C1=C/Nc1ccc2[nH]c(=O)[nH]c2c1,67.2
17,CS(=O)(=O)Nc1cccc(-c2ccc3c(NC(=O)C4CC4)n[nH]c3c2)c1,4.09
